# Bioassay records from PubChem BioAssay.
# BoNT-F LC inh – inhibitors of Botulinum neurotoxin F light chain protease; AID 588497; 360,000 compounds, 0.22% hits; Multiplex microsphere protease cleavage assay, flow cytometry; inhibition, % at 10 µM; in the data active means inhibition above about 35%, passing the limit was not always enough; inconclusive means no clear call, values can overlap the other calls; further: plate controls were buffer without enzyme for full effect and enzyme alone for no effect
# Autofluor counter – compound fluorescence in toxin protease inhibitor counterscreen. fluorescence intensity (test concentration not listed). compound autofluorescence counterscreen, microsphere flow cytometry; active compounds read high. 360,000 compounds, 3.1% hits; in the data active means fluorescence intensity above about 16000; inconclusive means no clear call, values can overlap the other calls
# Anthrax LF prot – blocks Bacillus anthracis lethal factor protease | P15917 | multiplex microsphere protease cleavage assay, LF | inhibition, % at 10 µM | 360,000 compounds, 0.12% hits | AID 588501; further: plate controls were buffer without enzyme for full effect and enzyme alone for no effect
# SSB-PriA inh – blocks PriA binding to SSB C-terminal tail; AlphaScreen SSBct-PriA binding, biotinylated peptide; inhibition, % at 33 µM; 430,000 compounds, 0.6% hits; AID 1272365; in the data active means inhibition mostly above about 37%, no sharp cut-off; inactive means mostly below about 20%;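 further: plate controls were negative control peptide for no effect and reference peptide for full effect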
# BoNT-A LC inh2 – blocks Botulinum neurotoxin A light chain protease; inhibition, % at 10 µM; 360,000 compounds, 0.17% hits; AID 588499; multiplex microsphere protease substrate cleavage, flow cytometry; further: plate controls were buffer without enzyme for full effect and enzyme alone for no effect
# Numbers without * were called inactive; ? = inconclusive; nt = not tested or not shown. Sampled rows, rich in hits. Any-hit rate of the full collection: about 3.1%. Unless noted, no stated cut-off is given here; in the data, active means inhibition above about 30%; inconclusive means no clear call, values can overlap the other calls; inactive means below that.
SMILES,BoNT-F LC inh,Autofluor counter,Anthrax LF prot,SSB-PriA inh,BoNT-A LC inh2
COc1ccc(OC)c(N2C(=O)C(Cl)=C(N3CCOCC3)C2=O)c1,1.0,11439,-2.3,-12.1,0.0
Cc1noc(NS(=O)(=O)c2ccc(NC(=O)CSc3n[nH]c(-c4ccccc4)n3)cc2)c1C,nt,nt,nt,-0.7,nt
O=c1cc(O)c2c(=O)n(C3CCCCC3)c3ccccc3c2o1,2.0,22987*,2.1,-18.9,0.1
Cc1ccc(O)c(-c2cc(C(F)(F)F)[nH]n2)c1,-8.9,21889*,-2.3,-1.1,?
CC(C)OC(=O)c1c(NC(=O)/C(C#N)=C/c2cn[nH]c2-c2ccccc2)sc2c1CCCC2,nt,nt,nt,0.0,nt
O=C(NCCN1CCOCC1)c1cc(-c2ccco2)on1,-6.7,17211*,-6.4,-10.7,-3.5
CCOC(=O)c1oc2ccccc2c1NC(=O)c1cccc(OC)c1OC,0.6,18642*,-1.8,-54.1,2.4
COc1cc(O)c(C(CCN2CCN(c3ccccc3)CC2)c2ccc3c(c2)OCO3)c(OC)c1 (configuration not stated),-14.5,3627,-4.6,42.2*,-1.7
COc1cc(C2CC(=O)c3cnc(NC(=O)COc4ccccc4)nc3C2)cc(OC)c1OC (configuration not stated),6.2,21520*,-1.9,5.2,4.4
FC(F)(F)c1cc(Oc2ccccc2)nc(-c2ccccn2)n1,-1.3,8937,0.9,-24.6,0.4
COc1ccc(-c2cc(C(=O)N3CCCCC3)no2)cc1OC,-1.4,23544*,-0.4,-9.9,-0.6
O=C(Nc1ccc2c(c1)CCC2)C1COc2ccccc2O1 (configuration not stated),0.0,23530*,-5.6,-9.5,0.1
CSCC(C)(O)CNC(=O)c1ccc(F)cc1Cl (configuration not stated),nt,nt,nt,-13.0,nt
COc1ccc(OCC(=O)c2c[nH]c3ccccc23)cc1,-11.6,4821,2.9,-2.9,-1.7
CSc1ccccc1CN1CCC(CNS(=O)(=O)c2ccc(Br)s2)CC1,nt,nt,nt,13.0,nt
Cc1ccc2nc(N(CCCN(C)C)C(=O)c3ccc(Br)s3)sc2c1,5.7,4033,-9.1,10.9,2.0
O=C(Nc1ncc(S(=O)(=O)c2ccc([N+](=O)[O-])cc2)s1)c1ccc(N2C(=O)CCC2=O)cc1,nt,nt,nt,7.0,nt
O=C(Nc1ccc2c(c1)N(S(=O)(=O)c1ccc(F)cc1)CCC2)c1ccco1,nt,nt,nt,-4.0,nt
COc1ccc(C(=O)N2CCC(C(=O)Nc3ccccc3OC)CC2)cc1,-2.7,22688*,-1.3,-3.2,?
Cc1ccc(S(=O)(=O)Oc2ccc(/C=C3\N=C(c4cccc(C)c4)OC3=O)cc2)cc1,3.6,21802*,3.2,-5.8,3.8
O=[N+]([O-])c1ccc(N2CCCCCC2)c([N+](=O)[O-])c1,-12.0,3221,-3.0,13.7,-0.4
Cc1ccc(C(=O)Nc2ccc(Br)c(C(F)(F)F)c2)cc1,-4.4,16589*,-1.3,-43.2,-1.1
COc1ccccc1NC(=O)c1nnn(Cc2ccccc2)c1NC(C)=O,-4.9,24511*,-3.5,-2.7,-2.6
CC(=O)Nc1cc2c(cc1C(=O)C(C)C)OCCO2,4.7,3774,-2.8,-8.9,-0.6
Cc1cccc(N2CCN(S(=O)(=O)CCNC(=O)C3CC3)CC2)c1,nt,nt,nt,-2.0,nt
SMILES,BoNT-F LC inh,Autofluor counter,Anthrax LF prot,SSB-PriA inh,BoNT-A LC inh2
COc1cccc(OC)c1C(=O)Nc1ccc(-c2cn3c(C)csc3n2)cc1,nt,nt,nt,18.0,nt
CC1CC(=NNc2ccc(S(N)(=O)=O)cc2[N+](=O)[O-])CC(C)(C)C1 (configuration not stated),nt,nt,nt,51.9*,nt
O=C(Nc1nc(-c2nc3ccccc3s2)cs1)c1ccc(Br)s1,nt,nt,nt,-4.0,nt
CCOC(=O)C1=C(C)NC(C)=C(C(=O)OCC)C1C(=O)O,-3.5,20924*,0.7,-3.0,?
COc1ccc2ccccc2c1CN1CCN(C)CC1,7.2,19346*,-16.6,-8.4,?
COc1ccc(Br)cc1S(=O)(=O)Nc1cc(Cl)ccc1O,nt,nt,nt,-5.0,nt
CCOc1ccc(CC(=O)Nc2ccc(-c3ccc(N4CCCC4)nn3)cc2)cc1,nt,nt,nt,0.0,nt
COc1ccccc1/C=N/n1c(C)nnc1-n1nc(C)cc1C,-0.4,9769,-2.5,nt,0.3
Cc1sc(NC(=O)Cc2ccc(S(C)(=O)=O)cc2)c(C#N)c1C,nt,nt,nt,-17.0,nt
NC(=O)C1CCN(C(c2ccccc2Cl)c2sc3nc(-c4ccco4)nn3c2O)CC1 (configuration not stated),nt,nt,nt,5.0,nt
COc1ccccc1OCC(O)Cn1c(=N)n(Cc2ccccc2)c2ccccc21 (configuration not stated),-1.3,24188*,-2.3,1.7,-0.6
Cc1nc(NC(=O)c2cc3ccccc3o2)sc1Cc1ccccc1,nt,nt,nt,-7.0,nt
COc1ccc(C(=O)C=C(C)Nc2ccc(NC(C)=O)cc2)cc1,nt,nt,nt,0.9,nt
COc1ccc(OC)c(S(=O)(=O)NCCCn2ccnc2)c1,7.6,2866,20.5,2.6,0.4
Cc1cc2cc(CNC(=O)c3ccccc3Br)ccc2n1C,nt,nt,nt,13.0,nt
O=C(NCCn1nc(C(F)(F)F)cc1C1CC1)[C@@H]1CC=CCC1,nt,nt,nt,-7.0,nt
COCC(=O)Nc1ccc2c(c1)CCC(=O)N2Cc1ccccc1,nt,nt,nt,-4.0,nt
O=C(CSc1ccccc1)N(CCCn1ccnc1)c1nc2c(Cl)cccc2s1,nt,nt,nt,1.0,nt
CC1(C)CC(=O)c2c(O)cc(O)cc2O1,-3.0,22477*,-5.3,-4.9,0.4
CCC(C)(C)NC(=O)C1CCN(c2nc(C)cc(C)n2)CC1,-0.7,16929*,-0.7,1.4,-1.3
COCC(=O)Nc1nc2n(n1)C(c1ccccc1)CC(c1ccc(OC)cc1)N2 (configuration not stated),2.0,11249,0.6,2.4,-0.1
COc1ccc(OCCSc2nnc(CCNC(=O)c3ccc(Cl)c(Cl)c3)n2C)cc1,0.8,20984*,-11.2,-8.1,2.6
Cn1cccc1C(O)CNC(=O)C(=O)NCc1cccs1 (configuration not stated),nt,nt,nt,-5.0,nt
Cc1ccc(CNC(=O)CN(C(=O)N2CCN(C)CC2)S(=O)(=O)c2ccc(C)cc2)cc1,nt,nt,nt,-12.1,nt
Cc1nnc(NC(=O)CSc2nc3ccccc3o2)s1,-5.8,5677,-9.5,-10.1,-0.3
SMILES,BoNT-F LC inh,Autofluor counter,Anthrax LF prot,SSB-PriA inh,BoNT-A LC inh2
Cc1ccc(NC(=O)CSc2nnc(NC(=O)CN3CCOCC3)s2)cc1,4.8,16377*,-2.5,-9.8,0.5
CNS(=O)(=O)c1cccc(C(=O)NCC(c2cccs2)N(C)C)c1 (configuration not stated),2.8,22234*,-8.5,-6.9,2.5
CCOc1ccc(NC(=O)Cc2cc(-c3ccc(Cl)cc3)on2)cc1,nt,nt,nt,-8.0,nt
CCC(Oc1cc(Cl)ccc1Cl)C(=O)NN1C(=O)C2C3CCC(C3=C(C)C)C2C1=O (configuration not stated),35.4*,4726,-0.3,-9.5,1.0
CCOc1ccc2oc(-c3ccccc3)c(C(=O)N3CCN(C)CC3)c2c1,4.7,22066*,3.5,4.3,3.1
COc1cc(NC(=O)CSc2ccc(N3CCOCC3)nn2)cc(OC)c1,nt,nt,nt,-9.0,nt
Cc1ccc(C(=O)N(c2ccccn2)C(C)c2ccco2)cc1C (configuration not stated),3.5,21171*,-2.6,-9.2,?
FC(F)(F)c1cnc(Sc2nnc(-c3cccs3)n2CC2CCCO2)c(Cl)c1 (configuration not stated),0.8,20185*,-0.5,-4.5,1.4
CCN(CC)CCNc1ccc(C)c2sc3ccc(O)cc3c(=O)c12,-57.0,3061,-9.0,68.5*,1.0
CSc1nc(NCc2ccco2)c2sc3nc(C(C)C)c4c(c3c2n1)CC(C)(C)OC4,-0.1,19909*,0.1,-4.0,?
O=C(Nc1cnn(C2CCOC2)c1)C1CC2C=CC1C2 (configuration not stated),nt,nt,nt,-12.0,nt
